Screening results (PubChem)
Compounds with a hit are over-represented: about 12% of the library has one in this group of screens.
Cav32 inh – inhibitors of human Cav3.2 T-type calcium channel; AID 449739; Cav3.2-expressing cells, Fluo-4 calcium fluorescence FDSS; active compounds read low; 4% of 100,000 active; B-score at 10 µM; O95180;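 active = single-dose well whose peak fluorescence ratio is a statistical outlier from its plate by either plate-standardised score or position-corrected B-score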
PostGolgi yeast – growth inhibition of a yeast mutant, post-Golgi transport screen; post-Golgi transport phenotypic cell assay; inhibition, % at 10 µM; 0.9% of 98,000 active; AID 739;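 note: yeast cells grown in 1536-well plates; yeast grown about 18 h at 30C before absorbance read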
PLAP act – activators of human placental alkaline phosphatase. activation fold at 20 µM. AID 696. 1.2% of 96,000 active. P05187. purified PLAP enzyme, luminescent substrate read-out; active compounds read high; in the data active = activation fold above about 2
D1 mod – allosteric modulators of human D1 dopamine receptor | 5.9% of 58,000 active | HEK293 D1, CRE-luciferase, dopamine EC30 potentiation; actives deviate in either direction | B-score at 10 µM | P21728;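 active = luminescence count or its row- and column-corrected plate score outside the 99.7% band of the plate's sample wells, on either side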
Target sequence (P21728 whole entry, looked up): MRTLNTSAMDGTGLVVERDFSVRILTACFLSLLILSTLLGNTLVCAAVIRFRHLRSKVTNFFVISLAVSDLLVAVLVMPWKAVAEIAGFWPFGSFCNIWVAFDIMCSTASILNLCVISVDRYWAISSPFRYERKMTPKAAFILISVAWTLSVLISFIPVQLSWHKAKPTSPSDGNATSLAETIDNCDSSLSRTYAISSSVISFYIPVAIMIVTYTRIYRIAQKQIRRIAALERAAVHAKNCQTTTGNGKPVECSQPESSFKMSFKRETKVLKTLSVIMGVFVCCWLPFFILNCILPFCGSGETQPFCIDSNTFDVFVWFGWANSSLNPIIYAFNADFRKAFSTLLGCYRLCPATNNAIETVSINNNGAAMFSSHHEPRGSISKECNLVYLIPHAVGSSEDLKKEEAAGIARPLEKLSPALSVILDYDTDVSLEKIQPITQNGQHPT
PostGolgi ctrl – inhibits growth of the yeast control strain | efflux-deficient yeast background strain, growth absorbance A615, 16 h | inhibition, % at 10 µM | 5% of 98,000 active | AID 738
DAT uptake mod – human DAT dopamine uptake with cocaine, either direction; Q01959; LLC-PK1 hDAT cells, [14C]-dopamine uptake with cocaine IC80; actives deviate in either direction; B-score at 10 µM; 1.3% of 110,000 active; AID 449768;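 active = Z score or B-score, a plate-position-corrected score, falls beyond the plate's 99.7% confidence bounds, in either direction; inactive = both scores lie inside the 99.7% bounds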;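 note: scored against the spread of the other compound wells on the same plate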
Active calls of the source: *; . = no result shown. Cut-off read from the data, not from the text of the source, unless noted: active = inhibition above about 30%; inactive = the rest.

SMILES	Cav32 inh	PostGolgi yeast	PLAP act	D1 mod	PostGolgi ctrl	DAT uptake mod
O=C(NCCCCNC(=O)c1c(F)c(F)c(F)c(F)c1F)c1c(F)c(F)c(F)c(F)c1F	0.16	-9	1	-0.49	2	0.81
COc1ccc(CNC(=O)CSc2nnc(Cn3nnc4ccccc43)n2C)cc1	-0.29	23	0.9	.	-5	-0.16
Clc1ccc(C(c2nnnn2CCc2ccccc2)N2CCSCC2)cc1 (stereo not drawn)	-6.8*	-4	1.1	.	21	-1
COc1ccc(CN(C(=O)CSc2nnc(-c3ccccc3F)o2)c2ccc(F)cc2)cc1	-4.8*	26	1.4	-0.014	13	1.1
CCc1nc(SCc2ccc(C(=O)OC)o2)c2c(=O)n(C)c(=O)n(C)c2n1	-0.11	-4	.	3.8	-3	-0.35
CN(C)c1ccc(/C=C/c2cc[n+]([O-])cc2)cc1	.	-6	0.9	-0.42	2	-1.6
N/N=c1\sc2ccccc2n1-c1ccccc1	-1.4	-24	0.9	.	30*	0.044
O=C1C=C(c2ccc3c(c2)OCO3)CCC1	1.7	.	.	.	.	0.8
O=C(/C=C\Nc1ccccn1)c1ccccc1	-0.41	4	0.8	-6.9*	14	0.2
O=C1CCCC2=C1C(c1ccccc1O)C1=C(CCCC1=O)O2	0.55	0	1	-0.59	-1	0.26
CCC[C@@H]1CCCO[C@@](C(=O)NCCN2CCOCC2)(C(F)(F)F)C1	0.15	.	.	.	.	-0.22
Cc1cccc(NC(=O)N(Cc2nc3ccccc3c(=O)[nH]2)C2CCCC2)c1	-1	14	1.2	1.2	-6	2.3
S=C(Nc1ccccc1)N1CCN(C2CCCCC2)CC1	-1.8	-1	1.3	.	-1	-0.058
COc1cc(OC)cc(C(=O)Nc2ccccc2N2CCOCC2)c1	0.83	4	1.2	2.2	0	1.7
C=CCn1cc(C(=O)NCCCOC)c(=O)c2cc(S(=O)(=O)N3CCC(C)CC3)ccc21	.	.	.	4.1*	.	.
CC1CC(C)CN(C(=O)c2ccc3c(c2)N(Cc2ccccc2)CCS3)C1 (stereo not drawn)	-7.7*	88*	1.3	.	75*	1
O=C1OC(c2ccccc2)=N/C1=C\N1CCCCC1	0.0011	3	0.9	.	13	1.4
COCCNC(=S)NC12CC3CC(CC(C3)C1)C2	-0.085	2	0.9	.	19	-0.35
CCOC(=O)C1=C(SCC(=O)Nc2ccccc2)NC(=O)C(C#N)C12CCCCC2 (stereo not drawn)	-4.1*	-3	1.5	-1.1	0	1.2
Cc1csc(-c2cnn(-c3ccccc3)c2NC(=O)c2ccc(C(F)(F)F)cc2)n1	-2.8	18	1	.	44*	1
CCn1c(COc2ccc3c(c2)OCO3)nnc1SCC(=O)c1ccc(Cl)cc1	0.25	-10	0.8	.	18	-0.35
CSc1nc(C)cc(OCC#N)n1	0.01	1	0.9	3.2	-11	-1
O=C(O)c1ccccc1C1=Nc2ccc(O)cc2Oc2cc(O)ccc21	-9.2*	-5	1	-0.75	5	-0.91
CS(=O)(=O)N(CC(=O)N1CCc2ccccc2C1)Cc1ccccc1	.	-3	2.2*	.	12	-0.013
CSC(=NNC(=O)c1ccc(O)cc1)SC	-0.06	21	0.8	.	-4	0.39
SMILES	Cav32 inh	PostGolgi yeast	PLAP act	D1 mod	PostGolgi ctrl	DAT uptake mod
CC1CCCN(C(=O)Nc2cccc(NC(=O)N3CCCC(C)C3C)c2)C1C (stereo not drawn)	-5.8*	-9	1.5	-0.14	-1	1.3
CCc1cc(C(=O)COc2ccccc2F)c(O)cc1O	-9*	0	0.9	0.005	16	-0.32
O=[N+]([O-])c1ccc(N2CCN(S(=O)(=O)c3ccccc3)CC2)cc1NCc1cccnc1	0.93	-7	0.8	.	18	-0.48
Fc1ccccc1NC(=S)NN(Cc1ccccc1)c1ccccc1	-3.3	-6	0.5	.	16	0.036
COc1ccccc1C(c1nnnn1CCc1ccccc1)N1CCN(c2ccccc2)CC1 (stereo not drawn)	-5.9*	-2	1.7	-2.4	4	0.67
O=C1CC(c2ccco2)CC(O)=C1C=Nc1cc(Cl)ccc1O (stereo not drawn)	.	20	2.5*	.	10	-8.5*
Cc1ccc(-c2nnc(Sc3nc4ccccc4o3)c3ccccc23)cc1	-3.2	-22	.	.	64*	-1.1
Cc1cc(C)cc(NC(=O)CSCc2nc3c(nnn3Cc3ccc(F)cc3)c(=O)[nH]2)c1	-1	.	.	.	.	-0.59
CCc1nc(SCc2ccc(F)cc2)[nH]c(=O)c1C#N	-7.7*	.	.	.	.	-2.3
COc1cccc(NC(=O)C2CCN(Cc3cnn(-c4ccccc4)c3-n3cccc3)CC2)c1	-10*	-1	4.6	.	20	0.62
O=C(NCCc1ccccc1F)C(=O)Nc1nccs1	2.1	-11	0.9	.	30*	-0.62
COc1ccc(-c2noc(COc3ccc4c(c3)OCO4)n2)cc1OC	-0.058	0	1.2	0.065	-5	0.18
Cc1ccc(Cl)cc1NC(=O)CC(O)(C(F)(F)F)C(F)(F)F	-2.7*	9	0.9	-4.2*	28	-2.4
O=C(OCC(=O)N1CCN(C(=O)c2ccco2)CC1)c1cc(-c2ccc(F)cc2)nc2ccccc12	-2.6	47*	1.5	.	73*	-0.011
Cc1cc(C)n2nc(C(=O)Nc3nccs3)nc2n1	-2	-3	1	.	6	-0.27
Cc1[nH]c(=O)[nH]c(=O)c1S(=O)(=O)NCC12CC3CC(CC(C3)C1)C2	-1.6	-2	0.8	-0.18	43*	0.065
COc1ccc(S(=O)(=O)N2CCN(c3nc4ccccc4nc3-n3nc(C)cc3C)CC2)cc1	-0.74	0	0.8	-1.1	11	1.7
Cc1nc2ccc(C(C(F)(F)F)(C(F)(F)F)C(F)(F)F)cc2[nH]1	0.088	8	1.3	1.5	66*	-1.1
O=C(CCn1nc(-c2ccccc2)c2ccccc2c1=O)N1CCN(c2ccccc2)CC1	-5.3*	7	1.8	1.2	14	0.56
COc1ccccc1N1CCN(C(=O)c2cc(-c3ccc(C)cc3)on2)CC1	-4.2*	-2	1.3	0.036	25	1.8
CC1=NNC(=O)C1C(c1ccccc1)C(C#N)C#N (stereo not drawn)	-0.49	0	2.2*	.	3	-0.65
CCC(=O)Nc1c(-c2ccc(OC)cc2)c(=O)c2ccccc2n1C	0.43	10	1.1	0.47	5	-9.1*
Cc1nc(SCc2nc3ccccc3[nH]2)c2oc3ccccc3c2n1	-1.9	4	1.1	4.5	38*	3
